The text below walks through data of paper PMC4336329 (PLoS ONE, 2015).

About 14,000 (4.5%) of roughly 310,000 compounds showed an effect of 50% or more. The effect is printed as a negative number. Shown is part of a subset that was picked to be rich in strong results.
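Also: peak tail current of the secondary pulse compared with the same well before compound.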

human ether-à-go-go-related gene (hERG) potassium channel, sequence (Q12809 whole entry, looked up): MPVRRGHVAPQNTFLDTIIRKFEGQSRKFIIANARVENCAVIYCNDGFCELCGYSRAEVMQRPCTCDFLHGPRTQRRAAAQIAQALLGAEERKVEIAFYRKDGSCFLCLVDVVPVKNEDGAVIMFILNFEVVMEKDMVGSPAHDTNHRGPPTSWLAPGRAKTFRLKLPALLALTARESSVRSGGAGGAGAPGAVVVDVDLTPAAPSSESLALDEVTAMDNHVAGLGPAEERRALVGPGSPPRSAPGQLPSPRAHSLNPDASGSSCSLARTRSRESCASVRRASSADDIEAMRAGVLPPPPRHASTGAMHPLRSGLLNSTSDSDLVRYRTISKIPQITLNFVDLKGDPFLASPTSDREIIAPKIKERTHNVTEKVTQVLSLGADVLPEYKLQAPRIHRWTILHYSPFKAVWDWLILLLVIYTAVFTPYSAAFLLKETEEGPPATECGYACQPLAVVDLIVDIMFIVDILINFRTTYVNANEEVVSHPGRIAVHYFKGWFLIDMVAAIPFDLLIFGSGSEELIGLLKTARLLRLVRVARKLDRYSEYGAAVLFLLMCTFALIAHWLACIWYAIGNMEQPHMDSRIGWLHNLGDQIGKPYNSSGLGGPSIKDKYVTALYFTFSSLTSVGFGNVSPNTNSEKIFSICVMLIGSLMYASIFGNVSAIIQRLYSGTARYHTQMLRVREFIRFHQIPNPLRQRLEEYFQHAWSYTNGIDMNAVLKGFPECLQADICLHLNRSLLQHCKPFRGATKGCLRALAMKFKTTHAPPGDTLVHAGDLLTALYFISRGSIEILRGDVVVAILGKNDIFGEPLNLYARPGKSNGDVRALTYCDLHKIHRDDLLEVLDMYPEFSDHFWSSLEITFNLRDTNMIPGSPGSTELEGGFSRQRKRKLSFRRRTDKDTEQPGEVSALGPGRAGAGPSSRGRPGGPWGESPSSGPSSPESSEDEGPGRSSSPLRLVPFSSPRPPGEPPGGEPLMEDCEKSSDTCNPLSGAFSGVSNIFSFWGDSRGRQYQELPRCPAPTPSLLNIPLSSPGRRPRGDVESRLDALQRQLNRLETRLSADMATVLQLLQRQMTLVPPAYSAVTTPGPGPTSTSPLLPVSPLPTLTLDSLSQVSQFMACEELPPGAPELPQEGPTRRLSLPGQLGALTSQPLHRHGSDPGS

This assay addresses human ether-à-go-go-related gene (hERG) potassium channel (human, UniProt Q12809). The experiment in a line: primary screen, population patch clamp on CHO cells stably expressing hERG; higher = less effect of the substance.
Take `CCCCCN(C(=O)CCC(=O)OCC(=O)c1ccc(F)c(F)c1)c1c(N)n(CCCC)c(=O)[nH]c1=O`: the “hERG current change (%, negative = inhibition) at 10uM” value is on record as -33.7%.

Turning to `NC(=O)c1ccccc1NC(=O)CN1CCCCCC1`, the “hERG current change (%, negative = inhibition) at 10uM” value turned out to be 11.1%.

`COc1ccc(C(=S)N2CCN(C)CC2)cc1Br`: the “hERG current change (%, negative = inhibition) at 10uM” value is on record as -9.51%.

For the compound `O=C(CNC1CCCCC1)NN=C(c1ccccc1)c1ccccc1`, the “hERG current change (%, negative = inhibition) at 10uM” value was -59.8%.

For `COc1cccc(CN2CCN(C(=O)c3cc(-c4cccnc4)nc4ccc(C)cc34)CC2)c1`, the “hERG current change (%, negative = inhibition) at 10uM” value was -12.7%.

As for `CCOC(=O)c1ccc(NC(=S)N(CCCN2CCCCCC2)Cc2ccco2)cc1`, the “hERG current change (%, negative = inhibition) at 10uM” value was -73.7%.

For `O=C(Nc1nccs1)c1ccc(Br)cc1`, the “hERG current change (%, negative = inhibition) at 10uM” value came to 12.1%.

As to `Cc1ccc(CN2CC(C(=O)Nc3nnc(SCc4c(Cl)cccc4Cl)s3)CC2=O)cc1` (centres unmarked), the “hERG current change (%, negative = inhibition) at 10uM” value stood at 14.1%.

For the compound `COc1cc(Cl)c(CN2CCCC(CO)(Cc3ccccc3F)C2)cc1OC` (centres unmarked), the “hERG current change (%, negative = inhibition) at 10uM” value was -20.1%.

Regarding `CCOc1ccc(S(=O)(=O)NNC(=S)Nc2ccc(Br)cc2)cc1`, the “hERG current change (%, negative = inhibition) at 10uM” value is 5.35%.

`Cc1cc(C)c(S(=O)(=O)NCC2CCC(C(=O)NCc3ccc4c(c3)OCO4)CC2)c(C)c1` (centres unmarked): the “hERG current change (%, negative = inhibition) at 10uM” value is on record as -1.15%.

Turning to `CCOC(=O)c1sc2c(c1C)c(=O)n(Cc1ccccc1)c(=O)n2CCN(C)C`, the “hERG current change (%, negative = inhibition) at 10uM” value is given as -58.9%.

`COc1ccc(CN2C(=O)CN(C3CCCCCC3)C(=O)C2c2ccc(F)cc2)cc1` (centres unmarked): the “hERG current change (%, negative = inhibition) at 10uM” value was determined as 3.27%.

On to `OC(CNCCc1ccc(C(F)(F)F)cc1)COc1cccc2ccccc12` (centres unmarked), for which the “hERG current change (%, negative = inhibition) at 10uM” value stood at -36.5%.

On to `Cc1cc(C)cc(NC(=S)N2CCN(S(=O)(=O)c3ccccc3)CC2)c1`, for which the “hERG current change (%, negative = inhibition) at 10uM” value was 0.86%.

On to `Cc1cc(C)c(C(=O)N(CCN(C)C)CC2CCCN(Cc3ccccc3F)C2)o1` (centres unmarked), for which the “hERG current change (%, negative = inhibition) at 10uM” value turned out to be 7.61%.

Turning to `COc1cccc(NC(=O)c2cccc(OC)c2OC)c1`, the “hERG current change (%, negative = inhibition) at 10uM” value was determined as -0.56%.

With `CCOCCCNC(C(=O)Nc1ccc(OC)c(Cl)c1)c1ccccc1` (centres unmarked), the “hERG current change (%, negative = inhibition) at 10uM” value is given as -35.1%.

For the compound `COc1cc2c(cc1OC)C(C)N(C(=O)Nc1cc(C)cc(C)c1)CC2` (centres unmarked), the “hERG current change (%, negative = inhibition) at 10uM” value was found to be 4.95%.

Regarding `CCCCCCCCOc1ccc(C(=O)O)cc1`, the “hERG current change (%, negative = inhibition) at 10uM” value was 13.3%.

Consider `CCOC(=O)c1cccc(N2C(=O)c3ccccc3S2(=O)=O)c1`, for which the “hERG current change (%, negative = inhibition) at 10uM” value was -59.5%.

On to `Cc1cccn2c(NCc3ccc4c(c3)OCO4)c(-c3ccc(O)cc3)nc12`, for which the “hERG current change (%, negative = inhibition) at 10uM” value is reported as -22.6%.

In the case of `Cl.OC(COc1c(F)cc(Br)cc1F)CN1CCN(c2ccc(F)cc2)CC1` (centres unmarked), the “hERG current change (%, negative = inhibition) at 10uM” value was -25.7%.

Consider `CSc1nnc(C(C)(C)C)c(=O)n1/N=C/c1ccc(Cl)cc1`, for which the “hERG current change (%, negative = inhibition) at 10uM” value turned out to be 0.0206%.

As for `Nc1ccc(C(=O)NC23CC4CC(CC(C4)C2)C3)cc1`, the “hERG current change (%, negative = inhibition) at 10uM” value is recorded as 16.3%.

For `COc1ccc(/C=C(\NC(=O)c2ccccc2)C(=O)N2CCN(C)CC2)cc1`, the “hERG current change (%, negative = inhibition) at 10uM” value is listed as -76.3%.

Regarding `COc1ccc(S(=O)(=O)N2CCN(c3nc(-c4cccnc4)nc4ccccc34)CC2)cc1`, the “hERG current change (%, negative = inhibition) at 10uM” value was -39%.

Take `CN(C)C(=O)c1ccc(NC(=O)c2cccc(S(=O)(=O)N3CCCc4ccccc43)c2)cc1`: the “hERG current change (%, negative = inhibition) at 10uM” value is on record as -8.06%.

As for `Cc1nc2ncnn2c(N2CCCC(C(=O)Nc3ccccc3Br)C2)c1C` (centres unmarked), the “hERG current change (%, negative = inhibition) at 10uM” value is on record as -60.2%.

In the case of `COc1ccc(CNC(=O)CN(CCC(C)C)S(=O)(=O)c2ccc3c(c2)OCCO3)cc1`, the “hERG current change (%, negative = inhibition) at 10uM” value was -7.73%.

Regarding `Cc1ccc(C)c(SCC(=O)Nc2ccc(C)c(S(=O)(=O)N3CCOCC3)c2)c1`, the “hERG current change (%, negative = inhibition) at 10uM” value is -13.4%.

As for `Cc1nn(-c2cccc(Cl)c2)c2nc(-c3ccncc3)cc(C(=O)N3CCOCC3)c12`, the “hERG current change (%, negative = inhibition) at 10uM” value is given as -62.3%.

With `O=C(c1cnn2ccccc12)N1CCc2ccccc21`, the “hERG current change (%, negative = inhibition) at 10uM” value was found to be 0.772%.

Regarding `c1coc(-c2cc(C3CCNCC3)[nH]n2)c1`, the “hERG current change (%, negative = inhibition) at 10uM” value was 15.5%.

For the compound `CN1CCC(N(C)S(=O)(=O)c2ccc(NC(=O)COc3ccc(F)cc3)cc2)CC1`, the “hERG current change (%, negative = inhibition) at 10uM” value is listed as 0.996%.

Turning to `CC(=O)Nc1ccc(/C=N/NC(=S)NC(C)C)cc1`, the “hERG current change (%, negative = inhibition) at 10uM” value is reported as 21.3%.

For the compound `Br.Oc1ccc(C2CNCCc3c2cc(O)c(O)c3Cl)cc1` (centres unmarked), the “hERG current change (%, negative = inhibition) at 10uM” value is -3.12%.

With `COc1ccc(CNC(=O)CCC(=O)N2CCN(C(C)=O)CC2)cc1`, the “hERG current change (%, negative = inhibition) at 10uM” value is 14.3%.

In the case of `O=C(Nc1nc2ccccc2s1)C1CCN(C(=O)c2ccco2)CC1`, the “hERG current change (%, negative = inhibition) at 10uM” value is -41.9%.

As for `COc1ccc(CN(CC(=O)NCc2ccc(F)cc2)C(=O)c2csnn2)cc1`, the “hERG current change (%, negative = inhibition) at 10uM” value is listed as -58.5%.

With `Cc1ccc(NC(=O)CCN2CCC(Cc3ccccc3)CC2)cc1`, the “hERG current change (%, negative = inhibition) at 10uM” value is -75.1%.

In the case of `CCn1cc(C(=O)N2CCc3ccccc32)c(=O)c2cc(S(=O)(=O)N3CCCCCC3)ccc21`, the “hERG current change (%, negative = inhibition) at 10uM” value is recorded as -67.1%.

As to `CN(C(=O)CS(=O)(=O)c1cn(CC(=O)N2CCOCC2)c2ccccc12)c1ccccc1`, the “hERG current change (%, negative = inhibition) at 10uM” value worked out at 0.304%.

With `CCOC(=O)N1CCN(C(=O)c2cc3cc(OC)c(OC)cc3[nH]2)CC1`, the “hERG current change (%, negative = inhibition) at 10uM” value worked out at 5.96%.
